In PubChem BioAssay (NCATS):
Records with an inconclusive call do not appear. Where a call stands in place of a potency, no number is given. Activity calls are given as the source filed them. Calls come from the whole dose curve; as a rule, active = well fitted inhibition curve with a large enough effect; inconclusive = small, poorly fitted or top-dose-only effect; inactive = flat fitted curve, though single readings scatter.

Tests used:
Assay in all cases: qHTS profiling for inhibitors of Plasmodium falciparum proliferation (AID 504749); note: nearly all actives have a fitted effect of over 60% in size
Details in all cases: P. falciparum in erythrocytes, SYBR Green DNA, 72 h; series mostly up to 28.7 µM
[1] = test system: ECU
Procedure, shortened: (§1)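 Fluorescence of SYBR Green-bound parasite DNA, read at 485/535 nm, served as the growth measure. Infected erythrocytes were cultured with compound 72 h; artemisinin (0.29 uM) and DMSO wells defined the normalization range.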

[2] = test system: FAB9
Procedure, shortened: as §1

[3] = test system: GB4
Procedure, shortened: as §1

[4] = test system: HB3
Procedure, shortened: as §1

[5] = test system: ICS
Procedure, shortened: as §1

[6] = test system: JCK
Procedure, shortened: as §1

[7] = test system: N140
Procedure, shortened: as §1

[8] = test system: P93_24
Procedure, shortened: as §1

[9] = test system: P94_40
Procedure, shortened: as §1

[10] = test system: PAD
Procedure, shortened: as §1
Potency is the fitted concentration of half-maximal effect.

SMILES	Potency [1]	Potency [2]	Potency [3]	Potency [4]	Potency [5]	Potency [6]	Potency [7]	Potency [8]	Potency [9]	Potency [10]
N[C@@H](C(=O)N[C@@H]1C(=O)N2C(C(=O)O)=C(Cl)CS[C@H]12)c1ccccc1	inactive	inactive	inactive	inactive	inactive	inactive	inactive	inactive	inactive	inactive
O=S(=O)(O)CCS	inactive	inactive	inactive	inactive	inactive	inactive	inactive	inactive	inactive	inactive
COc1cc([C@@H]2c3cc4c(cc3[C@H](O)[C@H]3COC(=O)[C@H]23)OCO4)cc(OC)c1OC	3.55 µM (active)	6.31 µM (active)	3.38 µM (active)	1.78 µM (active)	0.891 µM (active)	–	2.82 µM (active)	2.24 µM (active)	2.51 µM (active)	3.55 µM (active)
Cc1cccc(N(C)C(=S)Oc2ccc3ccccc3c2)c1	inactive	inactive	inactive	inactive	inactive	inactive	inactive	inactive	inactive	inactive
C#CCN[C@@H]1CCc2ccccc21	inactive	inactive	inactive	inactive	inactive	inactive	inactive	inactive	inactive	inactive
CNC(=O)c1cc(Oc2ccc(NC(=O)Nc3ccc(Cl)c(C(F)(F)F)c3)cc2)ccn1	8.91 µM (active)	inactive	13.5 µM (active)	11.2 µM (active)	1.12 µM (active)	–	5.01 µM (active)	10 µM (active)	–	2.24 µM (active)
Nc1nc(N)nc(-c2cc(Cl)ccc2Cl)n1	inactive	inactive	inactive	inactive	inactive	inactive	inactive	inactive	inactive	inactive
S=P(N1CC1)(N1CC1)N1CC1	inactive	inactive	inactive	inactive	inactive	inactive	inactive	inactive	inactive	inactive
COc1ccc(-c2ccc3cc(C(=O)O)ccc3c2)cc1C12CC3CC(CC(C3)C1)C2	inactive	inactive	inactive	inactive	–	inactive	inactive	inactive	inactive	inactive
COc1cc2c(Nc3ccc(Br)cc3F)ncnc2cc1OCC1CCN(C)CC1	3.16 µM (active)	10 µM (active)	1.51 µM (active)	5.01 µM (active)	3.98 µM (active)	–	2.51 µM (active)	2 µM (active)	2.82 µM (active)	2.24 µM (active)
CC[C@H](C)C(=O)O[C@H]1C[C@@H](C)C=C2C=C[C@H](C)[C@H](CC[C@@H]3C[C@@H](O)CC(=O)O3)[C@H]21	inactive	inactive	inactive	inactive	inactive	inactive	inactive	inactive	inactive	inactive
C[C@@H](NCCCc1cccc(C(F)(F)F)c1)c1cccc2ccccc12	3.16 µM (active)	inactive	12 µM (active)	12.6 µM (active)	1.78 µM (active)	–	2.82 µM (active)	6.31 µM (active)	5.01 µM (active)	2 µM (active)
CC(C)OC(=O)C(C(=O)OC(C)C)=C1SC=CS1	inactive	inactive	inactive	inactive	inactive	inactive	inactive	inactive	–	inactive
Nc1ccc(S(=O)(=O)Nc2ccccn2)cc1	inactive	inactive	inactive	inactive	inactive	inactive	inactive	–	–	inactive
Cc1noc(NS(=O)(=O)c2ccc(N)cc2)c1C	inactive	inactive	inactive	inactive	inactive	inactive	inactive	inactive	inactive	inactive
C1CCC(C(CC2CCCCN2)C2CCCCC2)CC1 (centres undefined)	5.01 µM (active)	–	9.53 µM (active)	11.2 µM (active)	1.12 µM (active)	12.6 µM (active)	10 µM (active)	12.6 µM (active)	11.2 µM (active)	6.31 µM (active)
CCn1cc(C(=O)O)c(=O)c2cc(F)c(N3CCNCC3)cc21	inactive	inactive	–	inactive	–	inactive	–	–	–	inactive
CC1=CC(=O)c2ccccc2C1=O	inactive	inactive	–	inactive	–	inactive	inactive	inactive	inactive	inactive
CCOc1cc(N)c(Cl)cc1C(=O)NCC1CN(Cc2ccc(F)cc2)CCO1 (centres undefined)	10 µM (active)	–	12 µM (active)	8.91 µM (active)	3.98 µM (active)	–	–	6.31 µM (active)	11.2 µM (active)	11.2 µM (active)
CCOCC(O)COc1ccc(NC(=O)CC[S+](C)C)cc1 (centres undefined)	inactive	inactive	inactive	inactive	–	inactive	inactive	inactive	inactive	inactive
COc1ccc(C(=O)CC(=O)c2ccc(C(C)(C)C)cc2)cc1	inactive	inactive	inactive	–	–	inactive	inactive	inactive	inactive	inactive
CCn1cc(C(=O)O)c(=O)c2cc(F)c(N3CCN(C)CC3)cc21	–	inactive	inactive	inactive	–	inactive	inactive	–	–	inactive
COC(=O)Nc1nc2ccc(C(=O)c3ccccc3)cc2[nH]1	inactive	inactive	–	inactive	inactive	inactive	inactive	inactive	inactive	inactive

SMILES	Potency [1]	Potency [2]	Potency [3]	Potency [4]	Potency [5]	Potency [6]	Potency [7]	Potency [8]	Potency [9]	Potency [10]
CCOC(=O)[C@H](CCc1ccccc1)N[C@H]1CS[C@H](c2cccs2)CN(CC(=O)O)C1=O	–	inactive	–	inactive	–	inactive	–	–	–	–
CC(=O)Oc1ccccc1C(=O)Nc1ncc([N+](=O)[O-])s1	inactive	inactive	–	–	11.2 µM (active)	inactive	inactive	inactive	inactive	inactive
CCn1cc(C(=O)O)c(=O)c2cc(F)c(N3CCNCC3)nc21	inactive	inactive	inactive	inactive	–	inactive	inactive	–	inactive	inactive
CN(Cc1cc(Br)cc(Br)c1N)C1CCCCC1	inactive	inactive	–	–	–	inactive	inactive	–	–	inactive
CCC(C)(C)c1ccc(CC(C)CN2C[C@@H](C)O[C@@H](C)C2)cc1 (some centres undefined)	inactive	inactive	inactive	–	–	inactive	inactive	inactive	inactive	inactive
COc1cccc(N(C)C(=S)Oc2ccc3c(c2)CCCC3)n1	inactive	inactive	inactive	inactive	–	inactive	inactive	inactive	–	inactive
CC(C)Cn1cnc2c(N)nc3ccccc3c21	inactive	inactive	inactive	–	inactive	inactive	inactive	inactive	inactive	inactive
CCCCOc1ccc(CC(=O)NO)cc1	–	–	3.22 µM (active)	3.98 µM (active)	3.16 µM (active)	–	3.98 µM (active)	1.58 µM (active)	2 µM (active)	1.41 µM (active)
CC(C)(C)C(=O)OCOP(=O)(COCCn1cnc2c(N)ncnc21)OCOC(=O)C(C)(C)C	inactive	inactive	–	–	–	inactive	–	–	–	inactive
CCCc1nc(C)c2c(=O)[nH]c(-c3cc(S(=O)(=O)N4CCN(CC)CC4)ccc3OCC)nn12	–	inactive	inactive	–	4.47 µM (active)	inactive	–	8.91 µM (active)	inactive	–
O=c1oc2c(O)c(O)cc3c(=O)oc4c(O)c(O)cc1c4c23	–	–	0.849 µM (active)	2 µM (active)	0.891 µM (active)	inactive	–	–	–	–
CCOC(=O)c1ccc(C#Cc2ccc3c(c2)C(C)(C)CCS3)nc1	inactive	inactive	inactive	inactive	–	inactive	inactive	inactive	inactive	inactive
N[C@@H](Cc1ccc(O)c(O)c1)C(=O)O	–	–	inactive	–	–	–	–	–	–	–
CN1CCCC(n2nc(Cc3ccc(Cl)cc3)c3ccccc3c2=O)CC1 (centres undefined)	–	inactive	–	inactive	8.91 µM (active)	–	–	–	inactive	–
CC(C)(Sc1cc(C(C)(C)C)c(O)c(C(C)(C)C)c1)Sc1cc(C(C)(C)C)c(O)c(C(C)(C)C)c1	inactive	inactive	inactive	–	3.16 µM (active)	inactive	inactive	inactive	inactive	inactive
COc1cc(NS(=O)(=O)c2ccc(N)cc2)nc(OC)n1	inactive	inactive	inactive	inactive	–	inactive	inactive	inactive	inactive	inactive
Cc1oc(=O)oc1CN1CCN(c2cc3c(cc2F)c(=O)c(C(=O)O)c2n3C(C)S2)CC1 (centres undefined)	10 µM (active)	–	7.57 µM (active)	8.91 µM (active)	7.08 µM (active)	–	–	5.01 µM (active)	7.94 µM (active)	–
CNCC[C@H](Oc1cccc2ccccc12)c1cccs1	11.2 µM (active)	inactive	12 µM (active)	–	3.16 µM (active)	–	8.91 µM (active)	3.16 µM (active)	10 µM (active)	11.2 µM (active)
CCOC(=O)c1ccc(OC(=O)CCCCCN=C(N)N)cc1	–	inactive	–	4.47 µM (active)	2 µM (active)	inactive	–	–	inactive	–
CCCCCCNC(=O)n1cc(F)c(=O)[nH]c1=O	–	–	8.49 µM (active)	8.91 µM (active)	4.47 µM (active)	–	–	–	–	10 µM (active)
Oc1c(Cl)cc(Cl)c2cccnc12	–	inactive	12 µM (active)	inactive	7.94 µM (active)	inactive	12.6 µM (active)	–	11.2 µM (active)	–
O=C(O)c1cn(C2CC2)c2cc(N3CCNCC3)c(F)cc2c1=O	inactive	inactive	–	–	3.16 µM (active)	inactive	–	–	–	inactive
